High-throughput results deposited in PubChem BioAssay by National Center for Advancing Translational Sciences (NCATS).
Pf growth 48h: Primary qHTS for delayed death inhibitors of the malarial parasite plastid, 48 hour incubation. P. falciparum luciferase growth in erythrocytes, 48 h. Potency, µM (titrated, usually from 28.7 µM), for inactives: at the highest dose activity change, negative = inhibition, actives largely listed as inhibitors. 310,000 compounds, 5.9% hits. AID 504832, 2011; note: potency is the fitted concentration of half-maximal effect; % is set by controls: 0 for no effect and ±100 for the full control effect
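Erythrocytes infected with P. falciparum carrying an integrated firefly luciferase reporter (2% hematocrit, 0.1% parasitemia final) were exposed to compounds in RPMI 1640 with 0.5% Albumax at 37 C, 5% CO2. Growth inhibition was scored as reduced luminescence.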
NS1 inh: qHTS Assay for Inhibitors of Influenza NS1 Protein Function; Potency, µM (highest dose often 46.1 µM), inactives show top-dose activity, positive = more growth; 270,000 compounds, 0.4% hits; calls by dose curve; note: potency is the fitted concentration of half-maximal effect; actives are rising curves; nearly all actives have a fitted effect of over 50% in size
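A cell-based growth assay was used: compounds that relieve NS1-induced slow growth of budding yeast raise OD600. Assay medium was yeast nitrogen base with ammonium sulphate and -URA supplement, pH 6.0, with 2% galactose.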
Pf growth 96h: Primary qHTS for delayed death inhibitors of the malarial parasite plastid, 96 hour incubation. P. falciparum luciferase reporter growth, 96 h. Potency, µM (doses to about 28.7 µM), for inactives: top-dose activity change, negative = inhibition, hits mostly inhibitors. 320,000 compounds, 6.9% hits; note: potency is the fitted concentration of half-maximal effect; % is set by controls: 0 for no effect and ±100 for the full control effect
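Luminescence readout: decreased luciferase signal marks inhibited growth of reporter-expressing P. falciparum in infected red cells (2% hematocrit, 0.05% parasitemia final), exposed to compound two generations (96 h, 37 C, 5% CO2).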
CHX counter: Cycloheximide Counterscreen for Small Molecule Inhibitors of Shiga Toxin; cell reporter, cycloheximide protein synthesis inhibition counterscreen; max response, %; 300,000 compounds, 12% hits; AID 2314, 2010; in the data active = max response mostly above about 13%, no sharp cut-off; inactive = mostly below about 14%; note: read at 38.3 µM for the half of the compounds with a filed dose; 0% is about no effect
Shiga toxin inh: A qHTS for Small Molecule Inhibitors of Shiga Toxin | Vero cells, Shiga toxin protein synthesis inhibition reporter | inhibition, % at 38.7 µM | 290,000 compounds, 9.2% hits; in the data active = inhibition mostly above about 28%, no sharp cut-off; inactive = mostly below about 43%; note: 0% is about no effect
Active calls of the source: *; i = inactive; ? = inconclusive; . = not tested or not shown; + = active, no number; [ ] = dose if it differs, or a comment. Sampled rows, rich in hits. Any-hit rate of the full collection: about 21%. Unless noted, calls come from the whole dose curve; as a rule, active = well fitted inhibition curve with a large enough effect; inconclusive = small, poorly fitted or top-dose-only effect, or another doubt; inactive = no such curve, though single readings can be large or run the other way.

SMILES | Pf growth 48h | NS1 inh | Pf growth 96h | CHX counter | Shiga toxin inh
Cc1ccn(CC(=O)N2CCCC(N3CCN(c4ccccc4F)CC3)C2)n1 (stereo not given) | 10.6% | 4.7% | 13.1µM* | 0.3 | -2.1
CN(C(=O)CSc1nc(C2CC2)n(-c2ccccc2)n1)C1CCS(=O)(=O)C1 (stereo not given) | 29.6% | . | 31.0% | . | .
COc1c(F)c(F)c(C(=O)Nc2ccc(N3CCN(C(C)=O)CC3)c(Cl)c2)c(F)c1F | ? | -11.1% | . | 0.4 | -6.4
CC(C)C(=O)NC(c1ccc(Cl)cc1Cl)c1ccc2cccnc2c1O (stereo not given) | ? | -127.7% | ? | 14.9 | .
CC(=O)c1ccc(NC(=O)c2c(C)nn(-c3ccccc3)c2Cl)cc1 | -2.5% | 1.2% | 6.1% | -3.0 | -7.7
Cc1nn(-c2ccccc2)c(C)c1/C=N/NC(=O)c1cc(C2CC2)[nH]n1 | -28.3% | 7.5% | ? | 13.9* | -0.9
Cc1ccc(NC(=S)N=Nc2c(O)[nH]c3ccccc23)cc1 | 5.22µM* | . | 1.85µM* | 22.2* | 52.6*
COc1ccccc1-c1cc(C(=O)Nc2ccc(F)cc2F)no1 | 22.9% | -13.1% | ? | 6.8 | 39.0
O=c1cc(-c2ccccc2)[nH]c2ccc(F)cc12 | 0.586µM* | 5.0% | 1.47µM* | 15.8 | 17.3
O=C(Cc1ccc(Cl)cc1)Nc1ccc(Br)cc1 | -7.2% | . | -19.3% | 30.5* | 73.8*
Cc1c(C(C)(C)O)[nH]c2ccc(C(F)(F)F)cc12 | -4.9% | -101.1% | -32.2% | 8.6* | 16.8
CCCC(C(=O)Nc1ccncc1)c1ccccc1 (stereo not given) | ? | 6.4% | 2.94µM* | -2.5 | -37.5
O=C(O)c1ccc2c(c1)C(=O)/C(=C\c1ccco1)C2=O | -12.8% | . | 11.7µM* | -1.8 | 6.2
Cc1ccc2oc(-c3ccco3)cc(=O)c2c1 | 119.9% | -52.0% | i | 38.5* | 71.3*
CCc1ccc(NC(=O)c2ccc3c(c2)C(=O)N(CCOC)C3Nc2ccc(CC)cc2)cc1 (stereo not given) | ? | 9.8% | ? | 23.1* | 66.7*
CC(=O)Nc1ccc(NC(=O)c2cc(-c3cc(C)c(C)cc3O)n[nH]2)cc1 | 1.04µM* | 9.9% | ? | 2.3 | 43.2
Cc1oc(C(C)(C)C)cc1-c1cc(NC(=O)c2ccc([N+](=O)[O-])cc2)n[nH]1 | 1.85µM* | 0.6% | 2.33µM* | 1.6 | -13.7
CC(C)(C)c1ccc(NC(=O)C2=CN3CCS(=O)(=O)N=C3C=C2)cc1 | -4.1% | . | ? | . | .
Cc1cc(OCCn2cnc3ccccc3c2=O)ccc1[N+](=O)[O-] | 15.3% | 28.5% | -17.3% | 1.7 | -5.0
C=CCNc1ncnc2ccccc12 | 0.7% | -6.7% | 0.4% | 4.0 | -17.4
COc1ccc2nc(NC(=O)Nc3cccc4ccccc34)sc2c1 | -16.0% | . | 48.0% | 23.3 | 56.0
Cc1csc(NC(=O)c2ccncc2)n1 | ? | 8.4% | -48.0% | 2.8 | 5.9
CC(=O)N1CCN(Cc2nc3cc(NC(=O)c4cccs4)ccc3n2C)CC1 | -10.7% | 3.5% | 6.3% | 1.3 | -7.1
CC(=O)c1ccc(NC(=S)NCCCN2CCOCC2)cc1 | -18.6% | 0.8% | 58.3% | 2.8 | 16.6
CCOC(=O)c1ccc(NC(=O)CSc2nnc(CNc3ccc(OC)cc3)n2C)cc1 | 6.57µM* | -6.6% | 2.2%[5.75 µM] | 12.6 | -1.6
SMILES | Pf growth 48h | NS1 inh | Pf growth 96h | CHX counter | Shiga toxin inh
COc1ccc(NC(=O)C23CC4CC(C2)CC(c2ccc(C)cc2)(C4)C3)cc1 | ? | -2.9% | 23.7% | -1.6 | 16.5
Cc1ccc(OC(=O)C2c3ccccc3Oc3ccccc32)cc1C | -11.8% | -27.7% | 5.22µM* | 5.0 | 9.9
O=C(COc1ccc(Cl)cc1Cl)NNC(=S)NC(=O)c1ccco1 | -5.9% | -32.7% | 16.2% | 1.2 | 10.2
Cc1ccc(SC2CCN(C(=O)C3CCC(=O)N(C4CC4)C3)CC2)cc1 (stereo not given) | -3.0% | -7.4% | ? | 27.3 | 49.5*
CCNc1nc(NCC)n2c(SC(C(=O)Nc3cc(C)ccc3OC)c3ccccc3)nnc2n1 (stereo not given) | ? | -11.8% | ? | -1.0 | -14.9
Cc1ccc(C(=O)NC2CCCCNC2=O)cc1 (stereo not given) | 38.2% | -2.4% | 32.7% | 28.6* | 93.8*
NC(=O)c1ccc(Oc2ncc(C(F)(F)F)cc2Cl)cc1 | ? | . | 15.9% | 25.1 | 27.7
CC(C)=CCC/C(C)=C/COc1c2ccoc2cc2oc(=O)ccc12 | . | . | . | 14.3 | 13.2
CC1CCc2sc(C(=O)NNC(=O)c3ccncc3)cc2C1 (stereo not given) | -10.0% | . | 6.9% | . | .
O=C(CSc1ccc(-c2cccnc2)nn1)N1CCCC1 | -25.2% | . | -2.7% | 2.1 | 10.5
CCN1CCCC1CNC(=O)C(=O)NC(C)c1ccccc1 (stereo not given) | 14.4% | 0.7% | 11.7µM* | -3.4 | 46.6
C=CCN(c1ccccc1)S(=O)(=O)c1cccc2cccnc12 | 4.3% | 6.3% | -0.1% | 0.9 | -4.8
Cc1ccc2c(N)c(C#N)sc2n1 | 32.5% | -4.1% | 1.7% | 21.6* | 38.9
O=C(CCCOc1ccccc1)Nc1cccc([N+](=O)[O-])c1 | 21.3% | 0.3% | 14.0% | 21.3* | 82.4*
N/C(=N\OC(=O)c1cccc(Cl)c1)c1ccccn1 | -13.5% | -53.2% | -89.0% | 42.1* | 45.9
O=C(N/N=C/c1ccncc1)c1ccccc1OCc1ccc(Br)cc1 | -62.4% | -1.6% | 1.85µM* | -1.3 | -1.7
Cc1ccc(C(=O)NC2CCCCNC2=O)cc1C (stereo not given) | 62.8% | 3.9% | 108.7% | 37.6* | 64.5*
CCCS(=O)(=O)NCc1cn2cccc(C)c2n1 | 5.8% | -4.5% | 16.7% | 1.2 | -8.0
COc1ccc2[nH]c(C(=O)O)c(CCN3C(=O)c4cccc([N+](=O)[O-])c4C3=O)c2c1 | 31.4% | 10.8% | 11.1% | -0.4 | -2.8
COc1ccc2c3c([nH]c2c1)C1(NCC3)C(=O)Nc2ccccc21 (stereo not given) | ? | -0.6% | ? | 3.9 | -6.3
Cc1cc(N2CCN(Cc3nc(-c4ccc(F)cc4)oc3C)CC2)cc(C)n1 | ? | 3.2% | 11.7µM* | -1.3 | 13.0
Cc1cccc(-c2nc3cc(NC(=O)C4CCCO4)ccc3o2)c1 (stereo not given) | 123.1% | -12.9% | -1.0% | 67.4* | +
Cc1ccc(C(=O)Nc2cc(C(F)(F)F)ccc2N2CCCCC2)cc1[N+](=O)[O-] | 13.1µM* | -1.4% | 18.9% | -1.7 | -18.8
COc1ccc(CC(=O)Nc2ccncc2Cl)cc1 | -16.4% | 0.8% | ? | 8.2 | -10.4
COc1ccc(C)cc1NC(=O)COC(=O)C1CC1 | 0.8% | -1.0% | . | -1.7 | -27.4
COc1ccc(N(C(=O)c2ccc(Cl)cc2)C2=CC3CCC(C2)N3C)cc1 (stereo not given) | -13.2% | -10.0% | ? | -2.3 | -25.2
Nc1cc(C(=O)c2ccccc2)ccc1N1CCOCC1 | 96.8% | 20.2% | 30.3% | 27.5* | 116.8*
